target: T1, Aspartate--tRNA(Asp/Asn) ligase (Mycobacterium tuberculosis (strain ATCC 25618 / H37Rv)) (UniProt P9WFW3); assay: Assay for Asp RNA synthetase-1 from Mycobacterium tuberculosis; format: functional; set-up: scale not given: direction of the effect not stated beside the values; conditions: 30 µM; note: in the data most compounds retested in dose-response had high values
T1 sequence (whole entry): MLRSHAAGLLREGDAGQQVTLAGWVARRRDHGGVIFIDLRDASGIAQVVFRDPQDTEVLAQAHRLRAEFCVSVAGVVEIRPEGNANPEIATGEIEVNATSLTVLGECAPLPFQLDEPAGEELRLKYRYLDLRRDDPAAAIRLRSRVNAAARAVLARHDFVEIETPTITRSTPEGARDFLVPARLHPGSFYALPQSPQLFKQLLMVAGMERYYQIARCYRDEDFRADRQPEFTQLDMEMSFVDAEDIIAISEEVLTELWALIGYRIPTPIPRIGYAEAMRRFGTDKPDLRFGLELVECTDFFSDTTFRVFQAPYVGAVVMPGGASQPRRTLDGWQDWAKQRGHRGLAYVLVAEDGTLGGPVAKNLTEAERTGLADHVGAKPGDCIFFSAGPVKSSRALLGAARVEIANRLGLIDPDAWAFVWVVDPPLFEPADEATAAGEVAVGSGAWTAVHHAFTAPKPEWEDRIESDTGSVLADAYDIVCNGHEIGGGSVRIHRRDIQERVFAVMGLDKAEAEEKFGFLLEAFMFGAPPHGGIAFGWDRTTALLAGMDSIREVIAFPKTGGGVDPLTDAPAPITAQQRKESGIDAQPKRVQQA

| SMILES | Percent Effect [%] |
| --- | --- |
| O=C1OCCN1CCOc1nc(-c2ccccc2Cl)no1 | -7.33 |
| Cc1cccc(-n2cc(C(=O)N3CCCC(n4cccn4)C3)nn2)c1 (stereo not given) | 1.99 |
| Cc1csc(N2CCCN(C(=O)C(C)n3ccnc3)CC2)n1 (stereo not given) | 1.2 |
| Cc1ccc(CN(Cc2c[nH]cn2)C2CC(C)(C)NC(C)(C)C2)o1 | -1.68 |
| COCCNC(=O)CCc1c(C)nn(-c2nc(C)c(C)c(=O)[nH]2)c1C | -1.79 |
| CC(NC(=O)Cc1cccs1)c1nnc2n1CCCCC2 (stereo not given) | -4.69 |
| CN(C)Cc1nnc(C2CCN(c3nccc(N)n3)CC2)n1C1CC1 | 2.12 |
| CNC(=O)CCNC(=O)c1cccc(Cn2nc(C)cc2C)c1 | -3.31 |
| CN1C(=O)C(C)(C)COc2cc(NS(=O)(=O)c3ccccc3)ccc21 | -5.61 |
| Cc1cc(C(=O)N2CC[C@H](OCC3CC3)[C@@H]2Cc2cccnc2)no1 | 1.17 |
| O=C(CCNc1ncccn1)NCCOc1ccc2c(c1)CCC2 | 1.63 |
| COc1ccc(-c2nnc(SC(C)C(=O)NCC(C)C)[nH]2)c(OC)c1 (stereo not given) | 7.67 |
| CC1CN(CC(=O)NC(=O)NCc2ccccc2)CCO1 (stereo not given) | -6.29 |
| CN(C)C(=O)N1CCN(CCn2nc3ccccn3c2=O)CC1 | -3.02 |
| O=C(c1ccc(-n2cccn2)nc1)N1CCCN(c2cccnn2)CC1 | -4.61 |
| Cc1cccc(C(=O)N2C[C@@H](OCc3cccnc3)[C@H]3OCCC[C@@H]32)n1 | -2 |
| CC(=O)N1CCN(C(=O)c2cnn(-c3ccccc3Cl)c2)CC1 | 4.65 |
| Cn1cc(C(=O)NC2CCN(C(=O)NCCSC(F)(F)F)CC2)cn1 | 0.597 |
| Cc1ncnc2c1CCN(Cc1ccc3c(c1)OCO3)CC2 | -0.729 |
| O=C(N[C@@H]1CCNC[C@H]1O)c1ccc(F)c(Cl)c1 | -0.19 |

| SMILES | Percent Effect [%] |
| --- | --- |
| Cc1nn(C)c(C)c1C1CCCN1CC(=O)NC(C1CC1)C1CC1 (stereo not given) | -3.8 |
| COCC(=O)N1CC[C@H]2C[C@H](C)O[C@@H]2C1 | -2.9 |
| COCC(=O)N1CCC(c2nc3ccc(-c4ccccc4)cn3n2)CC1 | -2.8 |
| Cc1cccn2c(=O)cc(OC(=O)c3ccccc3)nc12 | -3.21 |
| Cc1noc(C)c1CN(C)C(=O)NC1CCN(C2CC2)CC1 | -2.46 |
| Cc1ccc(C(=O)NS(=O)(=O)c2cc(Cl)ccc2Cl)c(=O)[nH]1 | 0 |
| Cc1cnc(CN2CCCC(c3cc(C(N)=O)[nH]n3)C2)o1 (stereo not given) | 9.73 |
| Cc1ccc(CNC(=O)CN2CCCC(Cn3cncn3)C2)s1 (stereo not given) | -2.78 |
| CO[C@H]1CCN(c2ccc(C)nn2)[C@H]1Cc1cnn(C)c1 | 1.39 |
| CCN1CCN(C2CCN(Cc3ncc(C(C)(C)C)o3)CC2)C1=O | -3.69 |
| O=C(Cn1nc2c(cc1=O)CCCC2)N[C@@H](Cc1ccccc1)C(=O)O | 0.174 |
| N#CC1CCCN(c2nc(-c3ccccc3)nc3c2CCNCC3)C1 (stereo not given) | 0.524 |
| Cc1cccn2cc(CC(=O)N3CCCC(n4cncn4)C3)nc12 (stereo not given) | 1.06 |
| O=S(=O)(c1cccs1)N1CCCn2nnc(CN3CCCCC3)c2C1 | 5.59 |
| Cc1nc(C)n(CC2CCCCN2CC(=O)NC2CCOCC2)n1 (stereo not given) | -4.37 |
| Cc1ccc(NC2CCN(C(=O)CCNS(C)(=O)=O)CC2)nn1 | -2.45 |
| Cc1nc(C)n(CC2CN(c3ncccn3)Cc3nccn3C2)n1 (stereo not given) | -0.127 |
| O=C(c1cccs1)N1CCC2(C1)c1ccccc1S(=O)(=O)N2CC1CC1 (stereo not given) | -6.49 |
| Cc1nccnc1N1CCC2(CCCN(C3CCOCC3)C2=O)C1 (stereo not given) | -1.21 |
| Cc1nc(C)n(CC2CCCN(c3ncnc4ccsc34)C2)n1 (stereo not given) | 0.756 |

target: Shiga toxin 2 (Escherichia coli O157:H7) (UniProt P09385+P09386); assay: E. coli 0.157:H7 Shiga Toxin SOP - stx2 screening assay; format: functional; set-up: scale not given: direction of the effect not stated beside the values; conditions: 30 µM

| SMILES | Percent Effect [%] |
| --- | --- |
| O=C1OCCN1CCOc1nc(-c2ccccc2Cl)no1 | -14.8 |
| Cc1cccc(-n2cc(C(=O)N3CCCC(n4cccn4)C3)nn2)c1 (stereo not given) | -13.8 |
| Cc1csc(N2CCCN(C(=O)C(C)n3ccnc3)CC2)n1 (stereo not given) | -6.32 |
| Cc1ccc(CN(Cc2c[nH]cn2)C2CC(C)(C)NC(C)(C)C2)o1 | 7.12 |
| COCCNC(=O)CCc1c(C)nn(-c2nc(C)c(C)c(=O)[nH]2)c1C | -2.84 |
| CC(NC(=O)Cc1cccs1)c1nnc2n1CCCCC2 (stereo not given) | 5.32 |
| CN(C)Cc1nnc(C2CCN(c3nccc(N)n3)CC2)n1C1CC1 | -41.2 |
| CNC(=O)CCNC(=O)c1cccc(Cn2nc(C)cc2C)c1 | -15.4 |
| CN1C(=O)C(C)(C)COc2cc(NS(=O)(=O)c3ccccc3)ccc21 | 8.93 |
| Cc1cc(C(=O)N2CC[C@H](OCC3CC3)[C@@H]2Cc2cccnc2)no1 | 1.88 |
| O=C(CCNc1ncccn1)NCCOc1ccc2c(c1)CCC2 | 35.6 |
| COc1ccc(-c2nnc(SC(C)C(=O)NCC(C)C)[nH]2)c(OC)c1 (stereo not given) | 8.94 |
| CC1CN(CC(=O)NC(=O)NCc2ccccc2)CCO1 (stereo not given) | -0.513 |
| CN(C)C(=O)N1CCN(CCn2nc3ccccn3c2=O)CC1 | -19.4 |
| O=C(c1ccc(-n2cccn2)nc1)N1CCCN(c2cccnn2)CC1 | 3.17 |
| Cc1cccc(C(=O)N2C[C@@H](OCc3cccnc3)[C@H]3OCCC[C@@H]32)n1 | -30.7 |
| CC(=O)N1CCN(C(=O)c2cnn(-c3ccccc3Cl)c2)CC1 | 14.3 |
| Cn1cc(C(=O)NC2CCN(C(=O)NCCSC(F)(F)F)CC2)cn1 | -30.6 |
| Cc1ncnc2c1CCN(Cc1ccc3c(c1)OCO3)CC2 | -19.3 |
| O=C(N[C@@H]1CCNC[C@H]1O)c1ccc(F)c(Cl)c1 | 12.3 |

| SMILES | Percent Effect [%] |
| --- | --- |
| Cc1nn(C)c(C)c1C1CCCN1CC(=O)NC(C1CC1)C1CC1 (stereo not given) | -0.393 |
| COCC(=O)N1CC[C@H]2C[C@H](C)O[C@@H]2C1 | 3.29 |
| COCC(=O)N1CCC(c2nc3ccc(-c4ccccc4)cn3n2)CC1 | -19.6 |
| Cc1cccn2c(=O)cc(OC(=O)c3ccccc3)nc12 | -13.3 |
| Cc1noc(C)c1CN(C)C(=O)NC1CCN(C2CC2)CC1 | -7.45 |
| Cc1ccc(C(=O)NS(=O)(=O)c2cc(Cl)ccc2Cl)c(=O)[nH]1 | -9.88 |
| Cc1cnc(CN2CCCC(c3cc(C(N)=O)[nH]n3)C2)o1 (stereo not given) | 13.4 |
| Cc1ccc(CNC(=O)CN2CCCC(Cn3cncn3)C2)s1 (stereo not given) | -43.9 |
| CO[C@H]1CCN(c2ccc(C)nn2)[C@H]1Cc1cnn(C)c1 | 3.96 |
| CCN1CCN(C2CCN(Cc3ncc(C(C)(C)C)o3)CC2)C1=O | 6.2 |
| O=C(Cn1nc2c(cc1=O)CCCC2)N[C@@H](Cc1ccccc1)C(=O)O | -48 |
| N#CC1CCCN(c2nc(-c3ccccc3)nc3c2CCNCC3)C1 (stereo not given) | -18.1 |
| Cc1cccn2cc(CC(=O)N3CCCC(n4cncn4)C3)nc12 (stereo not given) | -13.1 |
| O=S(=O)(c1cccs1)N1CCCn2nnc(CN3CCCCC3)c2C1 | -16.9 |
| Cc1nc(C)n(CC2CCCCN2CC(=O)NC2CCOCC2)n1 (stereo not given) | -17.4 |
| Cc1ccc(NC2CCN(C(=O)CCNS(C)(=O)=O)CC2)nn1 | -0.275 |
| Cc1nc(C)n(CC2CN(c3ncccn3)Cc3nccn3C2)n1 (stereo not given) | 11.6 |
| O=C(c1cccs1)N1CCC2(C1)c1ccccc1S(=O)(=O)N2CC1CC1 (stereo not given) | 6.62 |
| Cc1nccnc1N1CCC2(CCCN(C3CCOCC3)C2=O)C1 (stereo not given) | -27.2 |
| Cc1nc(C)n(CC2CCCN(c3ncnc4ccsc34)C2)n1 (stereo not given) | 28.8 |
